Screening results from PubChem BioAssay.
GPR151 activ: activators of human GPR151. PathHunter beta-arrestin GPR151 cells, luminescence. activation, % at 11.2 µM. Q8TDV0. actives 1% (n = 650,000); in the data active = activation above about 4.9%
Target sequence (Q8TDV0 whole entry, looked up): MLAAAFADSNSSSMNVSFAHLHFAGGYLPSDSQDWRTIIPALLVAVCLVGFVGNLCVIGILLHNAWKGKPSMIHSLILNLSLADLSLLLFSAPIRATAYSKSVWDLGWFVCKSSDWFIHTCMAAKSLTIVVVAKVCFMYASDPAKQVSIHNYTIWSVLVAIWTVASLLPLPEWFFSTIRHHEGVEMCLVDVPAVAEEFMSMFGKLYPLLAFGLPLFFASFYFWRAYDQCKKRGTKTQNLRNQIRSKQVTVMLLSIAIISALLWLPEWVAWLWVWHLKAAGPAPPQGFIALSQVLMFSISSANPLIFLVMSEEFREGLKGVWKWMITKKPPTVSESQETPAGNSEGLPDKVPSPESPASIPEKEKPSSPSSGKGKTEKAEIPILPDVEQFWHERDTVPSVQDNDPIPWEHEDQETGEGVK
TEAD-YAP block: TEAD-YAP interaction inhibition. inhibition, % at 9.12 µM. actives 1.4% (n = 640,000). HEK-TIYL cells, TEAD-Gal4/YAP UAS-luciferase luminescence; in the data active = inhibition above about 32%
MITF primary: inhibitors of human MITF | AlphaScreen MITF homodimerization, bead proximity signal | inhibition, % at 2.6 µM | actives 0.91% (n = 650,000); in the data active = inhibition above about 50%
FBW7 act: activators of human E3 ligase FBW7 | actives 0.13% (n = 650,000) | AlphaScreen FBW7–phospho-cyclin E peptide binding, activator screen | Q969H0 | AID 1259310 | normalized activity (activation), % at 26.1 µM; in the data active = normalized activity above about 1.9%;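 also: purified mutant Fbw7 with reduced substrate affinity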
MITF confirm: confirmation of human MITF inhibitors. AlphaScreen MITF homodimerization, biotin/His-MITF beads. actives 16% (n = 4,700). shares compounds with MITF primary. inhibition, % at 2.6 µM;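 active = inhibition above a cutoff derived from the DMSO control wells, cut at about 28% in these data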;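 also: inhibitors lower the bead chemiluminescence by keeping MITF from dimerizing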
AS interf DR: optically interferes with AlphaScreen signal in dose response; shares compounds with MITF primary; AlphaScreen optical interference counterscreen, cell-free; IC50, µM; actives 6% (n = 480); call rule not given here
AlphaScreen intf2: AlphaScreen optical interference, counter-screen; shares compounds with MITF primary; LysRS AlphaScreen counterscreen, signal interference, triplicate; inhibition, % at 2.6 µM; actives 7.6% (n = 4,700);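 active = inhibition above a cutoff derived from the DMSO control wells, cut at about 30% in these data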
A number is an active result; i = inactive; nt = not tested or not shown. Sampled rows, rich in hits. Any-hit rate of the full collection: about 3.4%.

SMILES | GPR151 activ | TEAD-YAP block | MITF primary | FBW7 act | MITF confirm | AlphaScreen intf2 | others
COCCNCCOc1cc(C)ccc1C(C)(C)C | i | i | 51 | i | i | i
O=S(=O)(NCCCN1CCOCC1)c1ccc(Cl)cc1 | i | i | i | i | nt | nt
O=C(CN1CCC(N2CCCCC2)CC1)c1ccc2c(c1)OCCO2 | i | i | 58.3 | i | i | i
C1=CCC(CN2CCN(C3CCCCCC3)CC2)CC1 (stereo not drawn) | i | i | 76 | i | i | i
O=C1N[C@@H](Cc2ccc(O)cc2)C(=O)N2CCN(C(=O)NC3CCCCC3)C[C@H]12 | i | i | 70 | i | 69 | i | AS interf DR=i
COc1ccc(CN2CCN(C3CCN(Cc4ccccc4)CC3)CC2)cc1OC | i | i | i | i | nt | nt
Cc1cc(NC(=O)C2CCN(C(=O)c3ccc(-n4cccc4)cc3)CC2)no1 | i | i | 51.3 | i | 47.0 | i | AS interf DR=i
COc1ccc(C(CC(=O)O)NC(=O)COc2ccccc2)cc1OC (stereo not drawn) | i | i | i | i | nt | nt
Cc1ccccc1NC(=O)C1C2C=CC(C3CC23)C1C(=O)O (stereo not drawn) | i | i | i | i | nt | nt
NNC(=O)c1cc(-c2ccc(O)cc2)nc2ccc(Br)cc12 | i | i | i | i | nt | nt
O=C1CS(=O)(=O)C(c2ccccc2)N1c1ccccc1 (stereo not drawn) | i | i | 72.0 | i | i | i
Cc1cc(=O)n(C)c(=O)n1CCCCNCCO | i | i | 72 | i | i | i
CCOc1ccc(-c2cn3nc(COc4ccc(Cl)cc4Cl)n4c3c2CCCC4)cc1 | i | i | 59 | i | i | i
O=C(NCCN1CCOCC1)c1ccnc(-n2ncc3cc(Nc4cc(F)cc(F)c4)ccc32)c1 | i | i | i | i | nt | nt
Cc1cc(NCc2ccccc2)nc(NCc2ccc3c(c2)OCO3)n1 | i | i | i | i | nt | nt
CCOC(=O)C1CCCN(Cc2cccc(C(F)(F)F)c2)C1 (stereo not drawn) | i | i | 52 | i | i | i
C=CCOc1ccc(C(=O)N2CCN(c3ccccc3OC)CC2)cc1 | i | i | i | i | nt | nt
CC(C)(CO)CNC1CCN(c2ccc(C(=O)NCCN3CCOCC3)cc2)CC1 | i | i | i | i | nt | nt
C=CCc1ccc(OCCNC)c(OC)c1 | i | i | i | i | nt | nt
O=C(Nc1c2c(nn1-c1ccccc1)CSC2)c1cc2ccccc2oc1=O | i | i | i | i | nt | nt
O=C(/C=C/Nc1ccccc1F)c1ccc(Br)cc1 | i | i | i | i | nt | nt
Cc1sc2ncnc(NCc3ccccc3)c2c1C | i | i | i | i | nt | nt
COc1ccc(Nc2c3c(nc4ccccc24)CCC3)cc1 | i | i | i | i | nt | nt
Cc1ccc(/C=N/NC(=O)c2ccc(Cl)cc2)o1 | i | i | i | i | nt | nt
COc1ccc(CCN2CCc3nc4ccncc4cc3C2)cc1 | i | i | 51 | i | i | 34
SMILES | GPR151 activ | TEAD-YAP block | MITF primary | FBW7 act | MITF confirm | AlphaScreen intf2 | others
CC(=O)Nc1cccc(NC(=O)Nc2cccc(C(F)(F)F)c2)c1 | i | i | i | i | nt | nt
O=C(c1cc(Cl)cc(Cl)c1)N1CCCCC1 | i | i | 62 | i | i | i
COc1ccccc1CN1CCN(C2CCC(c3ccccc3)CC2)CC1 (stereo not drawn) | i | i | 71 | i | i | i
O=C1N[C@H](Cc2ccc(O)cc2)C(=O)N2CCN(C(=O)NC3CCCCC3)C[C@H]12 | i | i | 76 | i | 70 | i | AS interf DR=i
COc1ccc(CNCc2ccccc2Cl)cc1OC | i | i | i | i | nt | nt
O=C(C1CCN(Cc2cccnc2)CC1)N1CCN(C/C=C/c2ccccc2)CC1 | i | i | 58 | i | i | i
CC(=O)Nc1cccc(OCC(=O)Nc2ccc(Cl)cc2)c1 | i | i | i | i | nt | nt
CCn1c2ccccc2c2cc(CN3CCN(Cc4ccccc4[N+](=O)[O-])CC3)ccc21 | i | i | 65 | i | i | i
CC(=O)c1c(-c2ccccc2)nc2[nH][n+]3c(C)cc(C)nc3n12 | i | i | i | i | nt | nt
Cc1ccccc1NC(=O)N1CCN(CC(=O)c2ccco2)CC1 | i | i | 54 | i | i | i
CN(C)CC(=O)Nc1cc(N(C)C)nc2ccccc12 | i | i | 61.5 | i | i | i
Brc1c(OCCn2ccnc2)ccc2ccccc12 | i | i | 57 | i | i | i
COC(=O)CN(CCN(CC(=O)O)CC(=O)OC)CC(=O)O | i | i | 55 | i | 41 | i
COc1ccc(CCNc2nc(Cl)nc3c2ncn3C(C)C)cc1 | i | i | i | i | nt | nt
CCOc1ccc(CN2CCN(Cc3cnc(-c4ccccc4)s3)CC2CCO)cc1 (stereo not drawn) | i | i | i | i | nt | nt
CCN1CCN(CC(=O)c2ccco2)CC1 | i | i | 70 | i | i | i
CN1CCN(C(c2ccc(F)cc2)c2nnnn2C2CCCC2)CC1 (stereo not drawn) | i | i | i | i | nt | nt
O=c1c(=NNc2ccccc2)c(=O)c2ccccc12 | i | i | i | i | nt | nt
Cn1nnnc1SCC(=O)Nc1ccccc1N1CCOCC1 | i | i | 63 | i | i | i
Cc1nc2ccccn2c1-c1ccnn1S(=O)(=O)c1ccc(F)cc1 | i | i | 73 | i | i | i
CCN(CC)C(=O)Cn1cnc2sc(C(=O)Nc3cccc(Cl)c3C)c(C)c2c1=O | i | i | i | i | nt | nt
O=C(C[n+]1cccc2ccccc21)c1ccc(-c2ccccc2)cc1 | i | i | i | i | nt | nt
COc1ccc(CN2CCN(C(=O)c3ccc(F)cc3)CC2)cc1Br | i | i | 51.4 | i | i | i
CC(C)CC(=O)N1CCC(c2nc3c(nnn3Cc3ccc(F)cc3)c(=O)[nH]2)CC1 | i | i | i | i | nt | nt
CCCCc1nc(SCc2cccnc2)c2c(=O)n(C)c(=O)n(C)c2n1 | i | i | i | i | nt | nt
SMILES | GPR151 activ | TEAD-YAP block | MITF primary | FBW7 act | MITF confirm | AlphaScreen intf2 | others
CCNC(=O)/C(C#N)=C/c1ccc(Cl)c(Cl)c1 | i | i | 53 | i | i | i
CCOC(=O)N1CCN(C(=O)C2CCN(Cc3ccccc3OC)CC2)CC1 | i | i | 54 | i | i | i
CC(C)(C)NCCOCCOc1ccccc1-c1ccccc1 | i | i | 63 | i | i | i
O=[N+]([O-])c1cccc(CN2CCC(N3CCCCC3)CC2)c1 | i | i | 57 | i | i | i
CN(C)CCOc1cccc(C(F)(F)F)c1 | i | i | 87.8 | i | i | i
O=C(CC1C(=O)NCCN1C/C=C/c1ccccc1)NCCCc1cccnc1 (stereo not drawn) | i | i | 64 | i | i | i
CN1CCCN(Cc2coc3c(Cl)cc(Cl)cc3c2=O)CC1 | i | i | 55 | i | i | i
Cc1cc(NC(=O)CN2CCCCC2)c2ccccc2n1 | i | i | 51 | i | i | i
CN(C)CC(C)(C)CNCC(O)COCc1ccc2c(c1)OCO2 (stereo not drawn) | i | i | 57.0 | i | i | i
CC1CCCN(C(=O)CCNC(=O)Cn2cnc3sc4c(c3c2=O)CCCC4)C1 (stereo not drawn) | i | i | i | i | nt | nt
CCN(C(=O)Cc1noc2ccccc12)c1ccccc1C | i | i | i | i | nt | nt
Cn1c(=O)c2c(SCC(=O)NC3CCCCC3)nc(-c3cccs3)nc2n(C)c1=O | i | i | i | i | nt | nt
